{"source": "PubChem BioAssay AID1345085", "about": "(National Center for Advancing Translational Sciences (NCATS), 2018)", "note": "Results filed as inconclusive are left out. Activity calls are given as the source filed them. Calls come from the whole dose curve; as a rule, active = well fitted cell-killing curve with a large enough effect; inconclusive = small, poorly fitted or top-dose-only effect, or effect the other way; inactive = no such curve, though single readings can be large or run the other way. Potency is the fitted concentration of half-maximal effect.", "data": [{"system": "CASKI", "assay": "Confirmatory qHTS for gynecologic anti-cancer compounds from libraries of approved drugs and bioactive compounds; note: nearly all actives have a fitted effect of over 55% in size", "details": "gynecologic cancer cell panel viability, ATPlite luminescence, 48 h; series mostly up to 57.6 µM", "procedure,_shortened": "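ATP-based luminescent viability (ATPlite) after 48 h drug treatment at 37 °C, 5% CO2, across 57.5 uM–0.977 nM in 1:3 steps. Cells seeded at 1,000 per well 16 h beforehand; IC50 values computed, HEK 293T as selectivity control.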", "values": [{"compound": "CCN(CC)CCOc1ccc(/C(=C(\\Cl)c2ccccc2)c2ccccc2)cc1", "Potency": "112 µM (active)"}, {"compound": "Cc1ccc(C(=O)Nc2cccc(C(F)(F)F)c2)cc1-c1ccc2nc(NCCN3CCOCC3)ncc2c1", "Potency": "12.2 µM (active)"}, {"compound": "O=C1c2c(O)ccc(O)c2C(=O)c2c(NCCNCCO)ccc(NCCNCCO)c21", "Potency": "7.69 µM (active)"}, {"compound": "Cc1cncc2cccc(S(=O)(=O)N3CCCN(C(=O)CN)C[C@@H]3C)c12", "Potency": "inactive"}, {"compound": "CNC(=O)c1nn(C)c2c1C(C)(C)Cc1cnc(Nc3ccc(N4CCN(C)CC4)cc3)nc1-2", "Potency": "10.9 µM (active)"}, {"compound": "COCCOc1nc(-c2ccc(Cl)c(Cl)c2)n(-c2ccc(NC(=O)CCl)cc2)n1", "Potency": "inactive"}, {"compound": "CCc1cccc(CC)c1NC(=O)N1Cc2[nH]nc(NC(=O)c3ccc(N4CCN(C)CC4)cc3)c2C1", "Potency": "19.3 µM (active)"}, {"compound": "CCCCc1nc2cc(/C=C/C(=O)NO)ccc2n1CCN(CC)CC", "Potency": "4.85 µM (active)"}, {"compound": "Cc1cnc(Nc2ccc(CN3CCOCC3)cc2)nc1Nc1cccc(S(=O)(=O)NC(C)(C)C)c1", "Potency": "4.85 µM (active)"}, {"compound": "Fc1cc(-c2cccc3ncc(-c4cnn(C5CCNCC5)c4)nc23)cc(F)c1CN1CCOCC1", "Potency": "34.3 µM (active)"}, {"compound": "O=C(CCCCCCC(=O)Nc1ccccc1)NO", "Potency": "12.2 µM (active)"}, {"compound": "CCCCc1oc2ccc(NS(C)(=O)=O)cc2c1C(=O)c1ccc(OCCCN(CCCC)CCCC)cc1", "Potency": "27.3 µM (active)"}, {"compound": "COc1cc(Nc2ncc3c(n2)-c2ccc(Cl)cc2C(c2c(F)cccc2OC)=NC3)ccc1C(=O)O", "Potency": "19.3 µM (active)"}, {"compound": "COc1ccc(-c2cc3nccn3c(Nc3ncccc3C(N)=O)n2)cc1OC", "Potency": "inactive"}, {"compound": "CN(C)CC/C=C1\\c2ccccc2COc2ccccc21", "Potency": "inactive"}, {"compound": "OCCNC1CCCc2c1[nH]c1ccc(-c3ccccc3)cc21", "note": "(configuration not stated)", "Potency": "30.6 µM (active)"}, {"compound": "c1nc2nc(Nc3ccc(N4CCOCC4)cc3)nc(NC3CCCCC3)c2[nH]1", "Potency": "7.49 µM (active)"}, {"compound": "CN(C)CCC(CSc1ccccc1)Nc1ccc(S(=O)(=O)NC(=O)c2ccc(N3CCN(Cc4ccccc4-c4ccc(Cl)cc4)CC3)cc2)cc1[N+](=O)[O-]", "note": "(configuration not stated)", "Potency": "3.85 µM (active)"}, {"compound": "CO[C@@]12[C@H](COC(N)=O)C3=C(C(=O)C(C)=C(N)C3=O)N1C[C@@H]1N[C@@H]12", "Potency": "inactive"}, {"compound": "Cc1cc(CN2CCN(c3c(Br)cnc4nc(-c5ccc(N6CCN(C)CC6)cc5)[nH]c34)CC2)no1", "Potency": "27.3 µM (active)"}, {"compound": "Cc1nc(NC(=O)N2CCCC2C(N)=O)sc1-c1ccnc(C(C)(C)C(F)(F)F)c1", "note": "(configuration not stated)", "Potency": "7.69 µM (active)"}, {"compound": "O=C(Nc1cccnc1)N1CCC(Cc2cccc(Oc3ccc(C(F)(F)F)cn3)c2)CC1", "Potency": "12.2 µM (active)"}, {"compound": "O=c1[nH]c(=O)n([C@H]2C[C@H](O)[C@@H](CO)O2)cc1C(F)(F)F", "Potency": "9.68 µM (active)"}, {"compound": "Cc1cc(Nc2nc(N[C@@H](C)c3ccc(F)cc3)c(C#N)cc2F)n[nH]1", "Potency": "13.7 µM (active)"}, {"compound": "CCc1c2c(nc3ccc(OC(=O)N4CCC(N5CCCCC5)CC4)cc13)-c1cc3c(c(=O)n1C2)COC(=O)[C@]3(O)CC", "Potency": "19.3 µM (active)"}, {"compound": "Cc1c(NC(=O)OCC2COCCN2)cn2ncnc(Nc3ccc4c(cnn4Cc4cccc(F)c4)c3)c12", "note": "(configuration not stated)", "Potency": "19.3 µM (active)"}, {"compound": "COc1c(C)c2c(c(O)c1C/C=C(\\C)CCC(=O)O)C(=O)OC2", "Potency": "inactive"}, {"compound": "CCC1C(=O)N(C)c2cnc(Nc3ccc(C(=O)NC4CCC(N5CCN(CC6CC6)CC5)CC4)cc3OC)nc2N1C(C)C", "note": "(configuration not stated)", "Potency": "6.11 µM (active)"}, {"compound": "Nc1ccccc1NC(=O)c1ccc(CNc2nccc(-c3cccnc3)n2)cc1", "Potency": "8.63 µM (active)"}, {"compound": "CN1CCN(c2cccc(Nc3nc4c(-c5ccc(S(C)(=O)=O)cc5)cccn4n3)c2)CC1", "Potency": "inactive"}, {"compound": "OCc1ccc(-c2ccc(-c3ccc(CO)s3)o2)s1", "Potency": "inactive"}, {"compound": "CCN1C[C@H](C)n2c(c(O)c3c(=O)n(Cc4ccc(F)c(Cl)c4)nc(C(=O)NC)c32)C1=O", "Potency": "inactive"}]}]}
